From the supplement of paper PMC11001985
A number with no mark means an inactive call.

What follows are targets tested with C#CCNC(=O)CCSSCCC(=O)NCCc1ccc(C=O)c(C=O)c1 (assay: lysine labeling ratio R10:1 (500 µM / 50 µM probe), SILAC-ABPP in living cells; higher = lower intrinsic lysine reactivity toward the probe, active = 2 or less). Conditions: HeLa; probe concentrations 500 vs 50 µM.
Procedure, shortened: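 Measurements came from LC-MS/MS on a TIMS-TOF Pro of mixed SILAC light and heavy HeLa lysates after click to biotin-azide, trypsin digestion, neutravidin capture, DTT release and alkylation. Before lysis, the living cells sat in PBS at room temperature with 50 µM or 500 µM of an alkyne-tagged, disulfide-linked lysine probe, and labels were swapped forward and reverse. R per lysine is the median across both swap directions of the filtered median high-probe/low-probe MS1 peptide ratio. The cap is 20.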

Sequence of UniProt P08581 (P08581 whole entry): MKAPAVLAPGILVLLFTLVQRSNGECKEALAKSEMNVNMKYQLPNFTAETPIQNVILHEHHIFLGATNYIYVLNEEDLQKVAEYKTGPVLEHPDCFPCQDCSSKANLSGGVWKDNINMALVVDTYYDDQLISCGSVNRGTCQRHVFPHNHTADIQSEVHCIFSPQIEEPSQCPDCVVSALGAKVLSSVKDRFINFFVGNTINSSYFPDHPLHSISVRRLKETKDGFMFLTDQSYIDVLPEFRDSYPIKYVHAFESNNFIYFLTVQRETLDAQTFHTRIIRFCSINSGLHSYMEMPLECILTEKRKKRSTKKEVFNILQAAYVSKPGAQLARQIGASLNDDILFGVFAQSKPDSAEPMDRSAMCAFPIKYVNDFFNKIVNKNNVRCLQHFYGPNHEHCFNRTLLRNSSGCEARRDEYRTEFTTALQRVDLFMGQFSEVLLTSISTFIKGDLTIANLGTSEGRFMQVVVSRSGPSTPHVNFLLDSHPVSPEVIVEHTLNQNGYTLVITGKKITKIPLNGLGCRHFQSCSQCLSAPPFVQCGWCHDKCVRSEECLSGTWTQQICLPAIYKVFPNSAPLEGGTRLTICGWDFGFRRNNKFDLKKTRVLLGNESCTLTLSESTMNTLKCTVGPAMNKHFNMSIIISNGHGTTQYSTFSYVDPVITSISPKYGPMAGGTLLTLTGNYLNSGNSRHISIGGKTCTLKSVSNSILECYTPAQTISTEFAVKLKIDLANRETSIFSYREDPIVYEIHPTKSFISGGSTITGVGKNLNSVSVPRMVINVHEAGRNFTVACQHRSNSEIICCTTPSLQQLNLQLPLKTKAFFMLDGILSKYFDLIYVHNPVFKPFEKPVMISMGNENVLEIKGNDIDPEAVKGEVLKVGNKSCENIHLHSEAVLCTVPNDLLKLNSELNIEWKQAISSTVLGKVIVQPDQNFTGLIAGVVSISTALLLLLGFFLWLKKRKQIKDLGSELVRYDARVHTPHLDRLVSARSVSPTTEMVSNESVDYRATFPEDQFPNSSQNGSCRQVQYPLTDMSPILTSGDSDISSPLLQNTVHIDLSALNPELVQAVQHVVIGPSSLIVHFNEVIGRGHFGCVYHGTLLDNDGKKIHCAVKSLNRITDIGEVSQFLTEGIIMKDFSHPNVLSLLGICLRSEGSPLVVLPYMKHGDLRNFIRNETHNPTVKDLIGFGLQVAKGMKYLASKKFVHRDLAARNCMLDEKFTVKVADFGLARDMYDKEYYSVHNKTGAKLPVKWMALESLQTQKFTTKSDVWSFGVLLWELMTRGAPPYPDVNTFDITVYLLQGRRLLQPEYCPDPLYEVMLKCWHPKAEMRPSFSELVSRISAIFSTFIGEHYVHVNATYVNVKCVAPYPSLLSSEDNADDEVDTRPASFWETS
Sequence of UniProt P14923 (P14923 whole entry): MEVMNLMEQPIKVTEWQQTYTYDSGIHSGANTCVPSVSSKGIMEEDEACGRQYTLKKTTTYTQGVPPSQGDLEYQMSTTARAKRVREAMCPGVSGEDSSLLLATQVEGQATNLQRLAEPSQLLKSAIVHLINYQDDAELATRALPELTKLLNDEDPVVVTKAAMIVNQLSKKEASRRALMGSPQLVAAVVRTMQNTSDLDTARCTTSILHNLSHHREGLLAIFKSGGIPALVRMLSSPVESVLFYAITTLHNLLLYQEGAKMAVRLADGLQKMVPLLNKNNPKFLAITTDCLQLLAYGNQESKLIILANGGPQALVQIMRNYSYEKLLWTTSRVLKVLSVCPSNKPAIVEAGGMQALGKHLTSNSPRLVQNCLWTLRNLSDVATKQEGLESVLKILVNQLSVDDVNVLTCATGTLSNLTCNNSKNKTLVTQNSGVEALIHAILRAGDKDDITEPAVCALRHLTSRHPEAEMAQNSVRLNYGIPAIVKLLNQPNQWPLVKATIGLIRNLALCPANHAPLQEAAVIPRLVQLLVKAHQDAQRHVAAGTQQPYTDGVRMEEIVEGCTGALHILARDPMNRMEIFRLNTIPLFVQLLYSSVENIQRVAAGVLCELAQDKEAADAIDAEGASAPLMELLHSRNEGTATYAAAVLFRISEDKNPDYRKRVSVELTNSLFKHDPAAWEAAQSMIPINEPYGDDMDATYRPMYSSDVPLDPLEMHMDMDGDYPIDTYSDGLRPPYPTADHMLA
Sequence of UniProt Q9HCM3 (Q9HCM3 whole entry): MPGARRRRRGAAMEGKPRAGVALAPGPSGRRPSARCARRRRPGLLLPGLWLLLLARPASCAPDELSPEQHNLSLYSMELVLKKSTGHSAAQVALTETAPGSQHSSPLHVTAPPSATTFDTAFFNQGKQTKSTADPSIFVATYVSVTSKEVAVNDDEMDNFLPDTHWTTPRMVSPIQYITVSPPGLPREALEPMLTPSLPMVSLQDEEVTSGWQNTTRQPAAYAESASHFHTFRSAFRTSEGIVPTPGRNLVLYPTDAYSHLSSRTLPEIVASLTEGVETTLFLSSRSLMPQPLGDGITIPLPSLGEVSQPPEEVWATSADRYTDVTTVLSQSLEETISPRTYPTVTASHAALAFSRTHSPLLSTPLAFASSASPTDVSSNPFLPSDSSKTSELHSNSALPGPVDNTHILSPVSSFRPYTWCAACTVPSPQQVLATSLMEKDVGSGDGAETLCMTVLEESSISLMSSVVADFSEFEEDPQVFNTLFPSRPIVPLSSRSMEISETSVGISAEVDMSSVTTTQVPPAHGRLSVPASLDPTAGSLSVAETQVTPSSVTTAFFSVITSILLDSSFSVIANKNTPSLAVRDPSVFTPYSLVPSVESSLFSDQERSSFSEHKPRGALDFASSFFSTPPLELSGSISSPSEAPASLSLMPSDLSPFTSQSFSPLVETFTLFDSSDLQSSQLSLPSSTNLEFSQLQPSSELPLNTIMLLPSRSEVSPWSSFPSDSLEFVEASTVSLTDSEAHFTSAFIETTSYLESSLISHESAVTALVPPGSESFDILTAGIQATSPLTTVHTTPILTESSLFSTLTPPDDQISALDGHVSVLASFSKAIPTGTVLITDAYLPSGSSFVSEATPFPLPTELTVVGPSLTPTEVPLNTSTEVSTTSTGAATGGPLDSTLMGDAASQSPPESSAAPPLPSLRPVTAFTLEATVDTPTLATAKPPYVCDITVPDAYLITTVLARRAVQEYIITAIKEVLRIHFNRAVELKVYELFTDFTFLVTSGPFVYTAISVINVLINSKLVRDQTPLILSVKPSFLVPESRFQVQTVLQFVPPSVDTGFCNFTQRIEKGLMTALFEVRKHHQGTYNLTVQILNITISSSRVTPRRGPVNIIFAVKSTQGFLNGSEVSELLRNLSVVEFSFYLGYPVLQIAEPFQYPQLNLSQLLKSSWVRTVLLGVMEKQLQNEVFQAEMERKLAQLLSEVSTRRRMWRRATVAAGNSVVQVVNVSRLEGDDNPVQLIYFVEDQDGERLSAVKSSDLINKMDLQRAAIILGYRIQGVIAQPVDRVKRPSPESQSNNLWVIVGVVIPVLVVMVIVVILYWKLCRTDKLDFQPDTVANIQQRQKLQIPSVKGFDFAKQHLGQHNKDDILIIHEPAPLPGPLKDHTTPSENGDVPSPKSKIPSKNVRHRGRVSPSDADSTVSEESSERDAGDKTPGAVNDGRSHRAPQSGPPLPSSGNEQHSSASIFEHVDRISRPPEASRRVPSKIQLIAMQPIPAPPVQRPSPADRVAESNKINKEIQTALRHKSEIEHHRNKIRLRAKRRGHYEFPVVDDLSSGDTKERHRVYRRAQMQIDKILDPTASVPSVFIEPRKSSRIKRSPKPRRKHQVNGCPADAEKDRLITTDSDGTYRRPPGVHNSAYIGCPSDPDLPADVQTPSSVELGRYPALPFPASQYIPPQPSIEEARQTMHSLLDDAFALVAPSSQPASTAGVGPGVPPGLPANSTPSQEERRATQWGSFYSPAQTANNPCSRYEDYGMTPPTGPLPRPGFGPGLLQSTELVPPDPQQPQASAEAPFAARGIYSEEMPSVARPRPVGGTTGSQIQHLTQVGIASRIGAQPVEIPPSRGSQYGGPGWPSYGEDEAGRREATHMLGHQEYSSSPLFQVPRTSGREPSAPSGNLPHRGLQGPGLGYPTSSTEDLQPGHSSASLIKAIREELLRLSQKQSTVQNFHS
Sequence of UniProt O00560 (O00560 whole entry): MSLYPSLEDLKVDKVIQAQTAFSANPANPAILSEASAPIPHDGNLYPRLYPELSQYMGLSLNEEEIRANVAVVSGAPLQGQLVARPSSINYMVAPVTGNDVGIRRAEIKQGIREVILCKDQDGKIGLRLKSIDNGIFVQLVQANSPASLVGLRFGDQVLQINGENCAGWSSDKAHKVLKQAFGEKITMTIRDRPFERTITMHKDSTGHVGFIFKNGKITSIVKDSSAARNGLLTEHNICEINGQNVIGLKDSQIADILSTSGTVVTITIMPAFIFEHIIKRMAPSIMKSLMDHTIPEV
Sequence of UniProt P37108 (P37108 whole entry): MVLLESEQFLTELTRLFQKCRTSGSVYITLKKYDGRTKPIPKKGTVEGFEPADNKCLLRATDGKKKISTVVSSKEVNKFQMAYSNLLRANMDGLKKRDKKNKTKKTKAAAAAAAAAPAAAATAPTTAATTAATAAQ
Sequence of UniProt Q6NZI2 (Q6NZI2 whole entry): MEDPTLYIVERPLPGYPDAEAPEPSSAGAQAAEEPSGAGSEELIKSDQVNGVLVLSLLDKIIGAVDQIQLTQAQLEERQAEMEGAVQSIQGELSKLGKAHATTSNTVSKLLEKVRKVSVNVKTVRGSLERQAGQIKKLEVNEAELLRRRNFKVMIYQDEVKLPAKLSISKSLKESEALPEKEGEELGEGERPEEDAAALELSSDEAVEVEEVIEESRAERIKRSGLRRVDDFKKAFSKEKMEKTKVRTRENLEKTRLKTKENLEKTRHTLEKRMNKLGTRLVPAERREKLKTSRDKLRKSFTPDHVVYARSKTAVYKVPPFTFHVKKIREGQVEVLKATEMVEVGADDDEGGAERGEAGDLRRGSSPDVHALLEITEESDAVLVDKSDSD

Target | lysine labeling ratio R10:1
MET (lysine site: K599) (UniProt P08581) | 1.67 (active)
PTPRF (lysine site: K1103) (UniProt P10586) | 7.4
UniProt P05787 (lysine site: K464) | 5.11
MET (lysine site: K600) (UniProt P08581) | 1.67 (active)
UniProt Q9NY47 (lysine site: K270) | 2.85
TLN1 (lysine site: K2361) (UniProt Q9Y490) | 5.09
LAMC1 (lysine site: K1258) (UniProt P11047) | 1.54 (active)
SRP14 (lysine site: K55) (UniProt P37108) | 1.02 (active)
HNRNPL (lysine site: K302) (UniProt P14866) | 1.66 (active)
PSMD7 (lysine site: K180) (UniProt P51665) | 2.86
SDCBP (lysine site: K109) (UniProt O00560) | 5.45
ITGAV (lysine site: K889) (UniProt P06756) | 1.08 (active)
UniProt Q6NZI2 (lysine site: K137) | 3.08
RPS19 (lysine site: K77) (UniProt P39019) | 2.89
IQGAP1 (lysine site: K856) (UniProt P46940) | 1.47 (active)
UniProt P60866 (lysine site: K59) | 2.02
KPNB1 (lysine site: K211) (UniProt Q14974) | 2.19
CDH13 (lysine site: K178) (UniProt P55290) | 7.63
UniProt P55072 (lysine site: K658) | 6.64
KIAA1549 (lysine site: K1195) (UniProt Q9HCM3) | 2.77
JUP (lysine site: K656) (UniProt P14923) | 0.972 (active)
ATAD3B (lysine site: K117) (UniProt Q5T9A4) | 1.26 (active)
EIF3I (lysine site: K2) (UniProt Q13347) | 2.67
